Only a selection was taken, and hits are over-represented in it overall.
Pf Dd2 inh: qHTS Primary assay for Inhibitors of Plasmodium falciparum Dd2 growth in vitro; actives 4.3% (n = 120,000); Potency, µM (series often up to 28.9 µM), for inactives: top-dose activity, negative = inhibition, actives largely listed as inhibitors; P. falciparum Dd2 growth, SYBR Green, 72 h; active means well fitted inhibition curve with a large enough effect;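 further: plate controls were DMSO vehicle for no effect and reference drug for full effect; nearly all actives have a fitted effect of over 65% in size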
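Readout: SYBR Green fluorescence, 485 nm excitation, 535 nm emission, after ~16 h lysis at 37C. Before that, Dd2-infected red cells (2.5% hematocrit) grew 72 h with compound, 29 uM top final concentration.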
An asterisk follows results filed as active; i = inactive; [ ] = remark or other dose. Potency means the concentration at half of the fitted maximal effect.

SMILES	Pf Dd2 inh
O=C([C@@H]1C[C@H](F)CN1C(=O)c1cccs1)N1CCOCC1	35%
COc1ccc(-c2cccc3c2CCNC3)cc1OC	11µM*
CCOc1ccc(NC(=O)CCn2c(-c3ccc(F)cc3)cc(C(C)=O)c2C)cc1	i
CCn1cc(S(=O)(=O)c2ccc(C)cc2C)c(=O)c2cc(F)c(N3CCCCC3)cc21	11µM*
CNCCN1C(=O)CC[C@H]2CN(C(=O)C3(COC)CCC3)CC[C@H]21	2%
CCN(CC)c1cc(C)c2cc(NC(=O)c3ccc(F)cc3Cl)ccc2n1	i
COc1cccc(CNC(=O)[C@@H]2C[C@@H](O)CN2C2CCN(C(=O)c3ccc(OC)nc3OC)CC2)c1	i
CCC(CC)c1cc([C@H]2CN3CC[C@H]2C[C@@H]3CNC(=O)c2ccc(N(C)C)cc2)nc(-c2ccncc2)n1	-16%
Cc1ccc(CNC(=O)N2CC(N(C3CCOCC3)S(C)(=O)=O)C2)cc1	-19%
Cc1ccc(CSc2nnc(-n3c(=O)c(C#N)cc4c(=O)n5cc(C)ccc5nc43)s2)cc1	32%
COc1ccc(CN2Cc3[nH]cnc3C[C@H]2c2nc(-c3ccc(C)cc3)no2)cc1	22µM*
Cc1cc(C)nc(CNC2CCN(c3nc(C)nc4sccc34)CC2)n1	-8%
O=C(Nc1ccc(F)cc1)N1CCC(Oc2ncccc2C(=O)N2CCOCC2)C1 (configuration not stated)	19%
CC(=O)Nc1ccc(CN2CCN3C(=O)N(c4ccccn4)C[C@H]3C2)cc1	-26%[44.1 µM]
CCC(=O)N1CCC(N(C(=O)COC)C2CCOCC2)CC1	i
COCCNC(=O)[C@H]1CN2CCC1C[C@@H]2Cn1cc(-c2cccc(N)c2)nn1 (some centres not stated)	-9%[44.1 µM]
CCOc1ccc(CNC(=O)CCc2cn(CC)c3ccccc23)cc1	-12%
Cc1cc(=O)n(CC(=O)N2CC[C@](C)(O)C(C)(C)C2)c2ccccc12	17%
CSc1ncccc1C(=O)NC(C)C(=O)N1CCN(c2ccccn2)CC1 (configuration not stated)	i
COc1ccc(C2Nc3ccccc3-c3cc(C)nn32)cc1OC (configuration not stated)	8%
CNc1ccc(-c2noc([C@@H]3CCCN3Cc3cnc4ccccc4c3)n2)cn1	-24%[44.1 µM]
COc1ccc(C(=O)Nc2ccc3nc(N4CCC(C)CC4)cc(C)c3c2)cc1	-12%
COc1ccc(-c2cnc3[nH]cc(CC(=O)Nc4ccc(C(F)(F)F)cc4)c3c2)cc1	i
COCCC1(C(=O)O)CCN(c2ccnc3c(C(F)(F)F)cccc23)CC1	-13%
Cn1cnc(S(=O)(=O)N2CCCC(Cc3noc(-c4ccccc4)n3)C2)c1 (configuration not stated)	i
SMILES	Pf Dd2 inh
O=C(CC[C@@H]1CNC(=O)[C@@H]2C[C@H](NCc3ccc(CO)o3)CN12)NCc1ccc(F)cc1	21%
Cc1cccc(OCC(=O)Nc2c(C(=O)N3CCN(c4ccccc4)CC3)oc3ccccc23)c1	11µM*
O=C1Nc2ccccc2CC12CCN(Cc1cccc3ccccc13)CC2	-13%
Cc1nc(-c2ccco2)cc([C@H]2CN3CC[C@H]2C[C@@H]3CNC(=O)c2cccs2)n1	8.9µM*
CN(C)C(=O)c1cccnc1OC1CCN(C(=O)c2ccncc2)CC1	-14%
Cc1nc(C(=O)N2CCC(c3nnc(Cn4cccn4)n3C)CC2)cs1	11%
O=C(Cc1ccsc1)N1CCC([C@@H]2CNC[C@H]2CO)CC1	-11%
CN1CCC(N2CC[C@H](c3nc4ccc(C#N)cc4[nH]3)C2)CC1	22%[44.1 µM]
COc1ccc(CN2CCC(N3Cc4ccccc4C3=O)CC2)cc1	-9%
Cc1nc(CN2C(=O)OC3(CCN(Cc4ccc(C(C)C)cc4)CC3)C2(C)c2ccccc2)cs1 (configuration not stated)	-2%
CCC(CC)c1cc([C@H]2CN3CC[C@H]2C[C@@H]3CNC(=O)COc2ccccc2)nc(-c2ccncc2)n1	0.45µM*
O=C(c1ccc(C(F)(F)F)cc1)N1CCn2c(nnc2-c2ccc(Cl)cc2)C1	-1%
CCCCN1C(=O)[C@@H]2C[C@@H](O)CN2C2(CN(Cc3cnc[nH]3)C2)C1=O	5%[44.1 µM]
N#Cc1cccc(CN2CCCCCNC(=O)[C@@H]3CCC[C@@H]32)c1	-9%
Cc1ccccc1-c1nc(N2CCOCC2)cc2c1CN(c1ccccc1)C2=O	-5%[44.1 µM]
CC1CCN(S(=O)(=O)c2ccc3c(c2)oc(=O)n3CC(=O)NC(C)c2ccccc2)CC1 (configuration not stated)	11µM*
COc1ccccc1-c1cn2c(n1)CO[C@@H](CNC(C)C)C2	i
O=C(CCc1nnn2c1CN(S(=O)(=O)c1ccc(F)cc1)CC2)N1CCOCC1	-12%
COc1ccc(-n2nc(C)c([C@H]3C=C[C@@H](OC(=O)N[C@H](C)c4ccccc4)C3)c2C)cc1	7.9µM*
O=C(c1ccc(C(F)(F)F)cc1)N1CCC2(CC1)C(=O)Nc1ccccc12	-3%
O=C(N[C@H]1CCOC[C@H]1C1CCOCC1)c1ccoc1	3%
O=C(c1ccccc1F)N1CCC2(CC1)COc1ccccc1NC2=O	5%
NC(=O)[C@@H]1CN(C(=O)CC2=CCCCC2)C[C@H]1COc1ccccc1	-13%
Cc1cc(Br)ccc1NC(=O)C1CCN(S(=O)(=O)c2ccc(Br)s2)CC1	-18%
CN1CCCCCCN(C(=O)NCCc2ccccc2)[C@H]2CCC[C@H]2C1=O	-8%
SMILES	Pf Dd2 inh
Cn1nc(C(=O)N2CCCC(c3[nH]ccc3C(N)=O)C2)c2ccccc21 (configuration not stated)	0%
Cc1ccc(C)c(Nc2nn3c(=O)c4ccc(C(=O)NCc5ccccc5)cc4nc3s2)c1	-11%
CN1CCC(NC(=O)C2(C)CCc3cnc(N4CCOCC4)nc32)CC1 (configuration not stated)	i
COc1ccc(CN2C[C@H]3CN(Cc4ccc5c(c4)OCCO5)CCN3C2=O)cc1	11µM*
NCC(=O)N1CCCC2(Cc3ccccc3CN2C(=O)Cc2cccc(Cl)c2)C1 (configuration not stated)	13µM*
CCOC(=O)c1ccc(NC(=O)CCCc2nc(-c3cc(OC)c(OC)c(OC)c3)no2)cc1	13µM*
O=C(CN1C(=O)CC(c2ccccc2)=Nc2ccccc21)Nc1ccc(Br)cc1	10µM*
CC(=O)Nc1ccc(CN2C[C@H](O)C[C@H]2c2nc(C(C)C)no2)cc1	i
COc1ccc2c(CNCCc3ccco3)c(C(=O)O)n(Cc3ccc(C)cc3)c2c1	i
O=C(O)CCCC(=O)N1Cc2ccccc2CC2(CCCCN2CC2CCCC2)C1 (configuration not stated)	7%
CCc1[nH]nc(-c2nc(C3CC3)nn2-c2ccc(S(N)(=O)=O)cc2)c1C	-4%
Cc1cccn2c(=O)c3cc(C#N)c(=O)n(-c4nnc(SCc5ccc(Cl)cc5)s4)c3nc12	8.9µM*
CC(C)(C)CC(=O)N1CC2CC(C1)[C@H]1CCCC(=O)N1C2 (some centres not stated)	2%
O=C(CC1CCOC2(CCN(C(=O)c3ccccc3)CC2)C1)N1CCCC1 (configuration not stated)	-18%
O=C(Nc1ccc2oc(-c3cccc(F)c3)nc2c1)c1ccc2ccccc2c1	1µM*

Screening data (PubChem BioAssay)
